Source: PubChem BioAssay AID1490 (National Center for Advancing Translational Sciences (NCATS), 2009)
Hit rate of the full screen: of about 310,000 compounds, about 11,000 (3.5%) were called active. Inconclusive results (about 4%) are left out. Only a selection was taken, and actives are over-represented in it overall. Unmarked numbers belong to inactive results. The call rests on the fitted dose curve; in most records, active means well fitted inhibition curve with a large enough effect; inconclusive means small, poorly fitted or top-dose-only effect, or another doubt; inactive means no such curve, though single readings can be large or run the other way.

target: 4'-phosphopantetheinyl transferase ffp (Bacillus subtilis) (UniProt Q9F4F7); assay: qHTS Assay for Inhibitors of Bacillus subtilis Sfp phosphopantetheinyl transferase (PPTase); conditions: Biochemical Sfp PPTase activity;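 further: the enzyme is Sfp with the accession as filed and its product quenches rhodamine fluorescence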;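 on largest response in the series, negative = inhibition: 0% = enzyme reaction without inhibitor and -100% = no enzyme wells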
Summary of the method: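 Fluorescence-quenching assay: 15 nM Sfp-PPTase preincubated 15 min at room temperature with compound, then 5 uM rhodamine-CoA and 12.5 uM BHQ-2-labelled YbbR peptide added. Fluorescence (ex 525/em 598 nm) read at start and after 30 min; difference gives rate.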
Potency means the concentration at half of the fitted maximal effect.

SMILES | largest response in the series, negative = inhibition [%] | Potency
OCCN1CCN(C(=S)c2ccc(-c3ccccc3)cc2)CC1 |  | 7.08 µM (active)
CN1CCN(c2ccccc2NC(=O)COc2ccc(C3CCCCC3)cc2)CC1 | -19.2 | 
COC(=O)c1ccc(N2CCOCC2)c(NC(=O)c2ccc(Br)o2)c1 | 6.59 | 
COc1ccc(CCNC(=O)CCc2cn(C)c3ccccc23)c(OC)c1 | 10.4 | 
O=C(c1ccncc1)N1CCC2(CCN(Cc3cc(C(F)(F)F)cc(C(F)(F)F)c3)CC2)CC1 | 8.21 | 
O=C(CN1C(=O)c2ccccc2C1=O)NCc1ccc(C(=O)O)cc1 | 9.6 | 
C=CCn1c(SCC(=O)Nc2nc3ccccc3s2)nnc1-c1ccccc1O | -3.27 | 
Cn1c(=O)[nH]c(=O)c2c1[nH]c(=S)n2Cc1ccccc1 |  | 44.7 µM (active)
COC(=O)c1sc(=S)n(-c2ccc(Cl)cc2)c1C | -2.12 | 
COc1ccc(-n2cc(-c3ccccc3)c3c(=S)nc[nH]c32)cc1 | 7.93 | 
O=C1CCCN1CCCNC(=S)Nc1ccc(F)c(Cl)c1 |  | 14.1 µM (active)
CNc1nnc(-c2ccco2)s1 | 5.68 | 
Cc1ccc(C2SCC(=O)N2c2ccccc2)cc1 (centres undefined) | -9.8 | 
c1ccc(-c2ccccc2OCCN2CCCCC2)cc1 | -19 | 
CCCCOC(=O)CNc1nnc(SCC(=O)OCC)[nH]c1=O |  | 20 µM (active)
CC(=O)Nc1ccc(NC(=O)COc2ccc(-c3ccccc3)cc2)cc1 | 13.3 | 
COc1cccc(OCC(=O)Nc2ccccc2C(N)=O)c1 | 10.7 | 
CCCOc1ccc(CNC(=O)C2CCN(c3nn4c(=O)cc(C)nc4s3)CC2)cc1 | 7.3 | 
CN1C(=O)CN2CCc3ccccc3C2c2cc(Cl)ccc21 (centres undefined) | 11 | 
CC(=O)c1ccc(S(=O)(=O)NCc2nnnn2-c2ccccc2)cc1 | 25.6 | 

SMILES | largest response in the series, negative = inhibition [%] | Potency
CCCCN1C(=O)/C(=C2/Sc3ccc(Cl)cc3N2CC)SC1=S | 3.35 | 
O=C(Nc1ccccc1Cl)O/N=C(/c1ccccc1)c1ccccn1 |  | 79.4 µM (active)
Cc1cccc(C)c1NC(=S)N1CCCCCC1 | 11.7 | 
COC(=O)CCCC1=CC2=CC(=O)C(C)(OC(=O)c3cccs3)C(=O)C2=CN1c1ccc(CO)cc1 (centres undefined) | -1.16 | 
C=C1C(=O)C23C(O)C1CCC2[C@]12COC3(O)C(O)C1C(C)(C)CC[C@H]2O (some centres undefined) | -81.1 | 
Cc1cccc(C2=N/C(=C/c3cccs3)C(=O)O2)c1 | -1.85 | 
CC(C)=CCc1c(O)c(CC=C(C)C)c2occ(-c3ccc(O)cc3)c(=O)c2c1O | -6.29 | 
O=C(/C=C/c1ccco1)Nc1cccc(-c2nc3ccccc3[nH]2)c1 |  | 25.1 µM (active)
CCN1CCN(CCNC(=O)c2ccc(/C=C3/Sc4ccccc4N(Cc4cccc(C)c4)C3=O)cc2)CC1 |  | 39.8 µM (active)
COc1ccc(Cl)cc1-n1c(=S)sc2c(=O)n(-c3ccc(F)cc3)c(SCC(=O)O)nc21 |  | 14.1 µM (active)
CCOC(=O)Cn1c(=O)n(Cc2ccc(OC)cc2)c(=O)c2cccnc21 | 13 | 
CC(C)(C)c1cc(C(=O)NCc2cccnc2)ccn1 | -7 | 
CC1CCN(C2=NC(=O)/C(=C/c3ccc(O)cc3)S2)CC1 | 14 | 
O=c1c([N+](=O)[O-])cc(C(F)(F)F)cn1Cc1cccc(Cl)c1 | 3.19 | 
Cc1cccc(CNc2cc(-c3ccccc3Cl)ncn2)c1 | 20.2 | 
Cc1cc(C)c2c(=O)[nH]c(SCC(=O)Nc3ccc(Br)cc3)nc2n1 | 1.73 | 
Nc1ccccc1SCc1cc([N+](=O)[O-])cc2c1OCOC2 | -29.9 | 
O=C(NCc1ccccn1)c1ccc2nc(-c3ccco3)c(-c3ccco3)nc2c1 |  | 14.1 µM (active)
Cc1c(-c2cccc(Cl)c2)nc2ccccc2c1C(=O)OCC(=O)N(C)C1CCS(=O)(=O)C1 (centres undefined) | 1.32 | 
Cc1cc(C)c2c(-c3ccc(F)cc3)c(C#N)c(=O)n(C)c2n1 | 10.3 | 

SMILES | largest response in the series, negative = inhibition [%] | Potency
CCOC(=O)N1CC=C2C(C#N)=C(N)C(C#N)(C#N)[C@H](c3cccs3)[C@H]2C1 | -5.72 | 
CCCCOc1ccc(C(C)(O)CCN2CCOCC2)cc1 (centres undefined) | 6.22 | 
N#Cc1cc([N+](=O)[O-])ccc1NCC1CCCO1 (centres undefined) | 13.1 | 
O=C(CSc1ncn[nH]1)NCc1ccc2c(c1)OCO2 | 9.23 | 
CCOC(=O)c1sc(=S)n2c1[nH]c(=O)c1ccc(C(=O)OC)cc12 |  | 15.8 µM (active)
O=C(CN1CCOCC1)Nc1cc(Cl)ccc1Cl | 2.24 | 
CC(=O)C1=C(C)NC(=O)NC1c1ccc2c(c1)OCO2 (centres undefined) | 0.489 | 
CCCCOc1ccc(-c2ncc(C(=O)OCC)c(N)n2)cc1 | 3.34 | 
CCOc1ccc(C2C3=C(CCCC3=O)N(CC(=O)O)C3=C2C(=O)CCC3)cc1 | -3.36 | 
Fc1cc(F)c2nc(Nc3nc4c(F)cccc4s3)sc2c1 | -0.873 | 
O=c1cc(-c2ccc(O)c(O)c2)oc2cccc(O)c12 | -4.56 | 
COCCNc1ncnc2ccc(-c3cccnc3)cc12 | 6.73 | 
COc1ccc(CNC(=O)CN(C(=O)c2csnn2)c2cnc3ccccc3c2)cc1 | 15.4 | 
CCOc1cccc(/C=N/N2C(=O)CSC2=S)c1O |  | 10 µM (active)
Cc1cc(SCc2c(F)cccc2Cl)nc(=O)[nH]1 | 1.28 | 
CNC(=O)c1sc(NCc2ccccc2OC)nc1C | -19.7 | 
O=C(CN1C(=O)c2ccccc2S1(=O)=O)NC1CCCCC1 | 15.6 | 
Cc1cccc([C@@H]2[C@@H]3C(=O)N(Cc4ccccc4)C(=O)[C@@H]3[C@]3(C)C(=O)N(c4ccc(Br)cc4)C(=O)N23)c1 | 0.791 | 
O=C(Nc1ccccc1)O/N=C1\CCCCC1c1ccc([N+](=O)[O-])cc1[N+](=O)[O-] (centres undefined) | -6.23 | 
